From the supplement of paper PMC6555819

How the values were obtained:
Assay in all cases: PBM binding z-score (relative to random genomic background probes); higher = stronger binding; sequences stand for … in GC…GCGATTGACAGCGTAGAATGAAGG
[1] = tested on: PPARg:RXRa DBDmut IVT, anti-RXR (DBD mutation: RXRa K156A/R161A, NR concentration 270 nM, RXRa partner concentration 90 nM)
Procedure, shortened: (§1)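 For binding z-scores, the reference was random background probes on custom Agilent 4×180K protein-binding microarrays. These arrays were incubated 1 h with ligand-free nuclear receptor dimers in PBS pH 7.4, 2% milk, 0.02% Triton X-100, 1 mM DTT, 0.2 mg/mL BSA and 0.4 mg/ml salmon testes DNA. Fluorescence was scanned after antibody detection of each partner (one per run) and regression-normalized.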

[2] = tested on: PPARg:RXRa IVT, anti-PPARg (NR concentration 270 nM, RXRa partner concentration 90 nM)
Procedure, shortened: as §1

[3] = tested on: PPARg DBDmut:RXRa IVT, anti-PPARg (DBD mutation: PPARg1 K132A/R137A, NR concentration 270 nM, RXRa partner concentration 90 nM)
Procedure, shortened: as §1

[4] = tested on: PPARg DBDmut IVT, anti-PPARg (DBD mutation: PPARg1 K132A/R137A, NR concentration 270 nM)
Procedure, shortened: as §1

[5] = tested on: PPARg homodimer (NR concentration 180 nM)
Procedure, shortened: as §1

[6] = tested on: PXR:RXRa (NR concentration 270 nM, RXRa partner concentration 90 nM)
Procedure, shortened: as §1

[7] = tested on: PXR homodimer (NR concentration 270 nM)
Procedure, shortened: as §1

[8] = tested on: RARa:RXR (NR concentration 270 nM, RXRa partner concentration 90 nM)
Procedure, shortened: as §1

[9] = tested on: RARa homodimer (NR concentration 270 nM)
Procedure, shortened: as §1

[10] = tested on: RARb:RXRa (NR concentration 270 nM, RXRa partner concentration 90 nM)
Procedure, shortened: as §1

Row | Sequence | PBM binding z-score [1] | PBM binding z-score [2] | PBM binding z-score [3] | PBM binding z-score [4] | PBM binding z-score [5] | PBM binding z-score [6] | PBM binding z-score [7] | PBM binding z-score [8] | PBM binding z-score [9] | PBM binding z-score [10]
1 | ATCGAAAGGTCGAGGTGAGTATTGAGAAAGGGAA | 0.628 | 2.34 | 0.498 | 0.451 | 1.67 | 2.33 | 0.428 | 3.07 | 0.977 | 4.15
2 | CCTACTGGGCCATGCAGAGGTCATTGATCATATG | 3.41 | 4.39 | 0.533 | 0.384 | 2.69 | 5 | 1.62 | 4.75 | 0.229 | 3.05
3 | TCATATACGTAAAGGTGAAAGTCGAACGATATGA | 1.6 | 1.61 | 1.06 | 2 | 0.594 | 1.1 | -0.24 | 1.55 | 0.587 | 2.04
4 | TCTAGATGGTCAAAGGTCACACACTCGAAATGCG | 3.19 | 5.41 | 1.82 | 1.44 | 5.45 | 6.1 | 1.7 | 7.48 | 3.63 | 4.89
5 | TCTTGTAGATCAACAGGTTAAGAAAGCTGGCCAA | 1.96 | 0.82 | 0.047 | 0.206 | 0.081 | 0.51 | 0.0471 | 0.981 | -0.173 | 0.375
6 | TCATATAGGTAAACAGGAGAAAGTCCGTAAGTTA | 4.08 | 2.77 | 0.715 | 0.615 | 0.67 | 0.188 | 0.377 | 0.0372 | 0.767 | 0.292
7 | ATCTCTAGTTAACCAAGTTCAGTGAATGCCGAAC | -0.131 | 0.461 | 0.59 | 1.22 | 1 | 2.1 | 3 | 0.723 | 1.21 | 0.932
8 | CCGACTGGGGCATAAGGTTACCACAAGCCAGCCC | 2.87 | 3.09 | -1.04 | -1.03 | 0.364 | 0.223 | -0.315 | 1.25 | -0.43 | 1.73
9 | GCATATAGGTAATCCAAGGTGAAAGTCCGATTGT | 4.62 | 3.17 | 0.831 | 0.665 | 1.03 | 0.638 | 0.241 | 1.53 | 0.647 | 0.51
10 | CCTACTGGGCCATCAGGTCATTCATATCAACGTT | 4.57 | 4.74 | 0.597 | 0.12 | 1.48 | 1.73 | 1.07 | 1.96 | 0.469 | 2.01
11 | ATATGTAGGTTAGTTGGGGTCATTCAGACTAGGC | 6.81 | 5.83 | 2.02 | 2.15 | 3.78 | 6.79 | 7.04 | 5.99 | 2.35 | 3.21
12 | TCACATAGGTAAACAGGTGAAAGTCCGTAAGTTA | 2.55 | 2.23 | 0.587 | 0.655 | 1.1 | 0.542 | 0.449 | 0.976 | -0.0341 | 0.847
13 | ACTTGTTGGTCAGCTGAGGTCACACACAATTCGG | 1.72 | 2.7 | 1.08 | 0.437 | 2.22 | 5.63 | 1.27 | 4.54 | 0.13 | 3.71
14 | CCTAGTTGATCAGGAGGTCACACACCGGATATGA | 0.771 | 2.22 | 0.83 | 0.641 | 4.38 | 4.62 | 1.79 | 5.02 | 2.57 | 3.46
15 | TCTTGTAGATCAAGTAGGTTAAGAAAGCCTGAGT | 2.13 | 2.44 | 0.611 | 0.864 | 0.365 | 0.513 | 0.364 | 0.645 | 0.0237 | 0.154
16 | ATACCAAGGTGATCGGGAGGTCGTTGATACTAAC | 0.345 | 1.15 | 0.229 | 0.179 | 1.3 | 2.92 | 1.26 | 2.08 | 0.622 | 1.31
17 | ACTGACGGGTCAACGAGGTTATAGCACGCGTATA | 0.94 | 2.54 | 0.338 | 0.241 | 1.88 | 4.39 | 2.3 | 4.36 | 0.626 | 3.87
18 | CCGACTGGGGCAAGGTTACTATAACGCACAGCCA | 2.98 | 3.39 | 0.184 | -0.443 | 0.157 | 0.274 | -0.27 | 0.867 | -0.248 | 1.38
19 | GCTCGGAGGCCAAGGTCAGAGCTTTGTCCGTAGA | 0.637 | 0.382 | -1.23 | -1.94 | 1.18 | 1.64 | -0.446 | 1.82 | -1.6 | 3.45
20 | CCTATTCGTTGACCATAAGGGCAACCGAAGCTCG | 0.434 | 0.637 | 0.0621 | 0.266 | 1.7 | 0.841 | 0.82 | 1.41 | 1.43 | 1.82
21 | ATCTCTAGGAAAAGTTCAGTGAAAGATCGATAGA | -0.273 | 0.00412 | 1.12 | 0.44 | 0.701 | 1.43 | 1.46 | 0.476 | 1.52 | 2.17
22 | AGAACGAGGGCACGCTGAGTTGATAGCGGAGTAG | 4.05 | 3.75 | 0.375 | 0.0426 | 0.25 | 1.35 | 0.0475 | 0.611 | 0.00108 | 2.42
23 | GGAACGAGGGCATTCGAGTTGATATCATGGCGAT | 2.99 | 2.26 | -0.118 | -0.698 | 0.277 | 3.8 | 1.54 | 0.922 | -0.657 | 1.78
24 | ATCTCTAGGTAAAGATAGGTCAGTGAATGCAAAT | 2.37 | 2.45 | 1.34 | 1.35 | 1.17 | 1.05 | 0.597 | 1.52 | 1.54 | 1.81
